# Source: PubChem BioAssay
# Active and inactive are the calls of the source.
# Assays:
# [1] = system: Plasmodium falciparum Sir2 (PF13_0152, Sir2A); assay: pfSir2 binders on small-molecule microarrays, primary screen, biochemical, small-molecule microarray, 635 nm fluorescence (AID 1098); details: small-molecule microarray binding, fluorescence 635 nm; higher = more signal;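 also: score merges spot fluorescence intensity with its signal-to-noise ratio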
# [2] = small-molecule microarray binders of probe aDKK1, primary screen, biochemical, biotinylated probe, 635/667 nm fluorescence (AID 1099); details: higher = more signal;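 also: score merges 667nm spot fluorescence with signal to noise across triplicate slides; reference of the scale not given here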
# [3] = small-molecule microarray binders of probe aCHRDL2, primary screen, biochemical, biotinylated probe, 635/667 nm fluorescence (AID 1100); details: higher = more signal
# [4] = splicing luciferase reporter signal modulators, primary screen, spliceosome inhibition project, cell-based, HEK293, splice +/- reporter (AID 1101); details: luminescence, 24 h, higher = more signal, called active from +8 up or from −8 down;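 also: HEK293 cells carrying a splicing-competent luciferase reporter gene; test concentration not given here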
# [5] = target: Fibroblast growth factor 10 (Homo sapiens) (UniProt O15520); assay: FGF10 binders on small-molecule microarrays, primary screen, biochemical, small-molecule microarray, 635 nm fluorescence (AID 1102); details: FGF10 binding, fluorescence 635 nm, higher = more signal
# Sequence of Fibroblast growth factor 10 (Homo sapiens) (O15520 whole entry, looked up): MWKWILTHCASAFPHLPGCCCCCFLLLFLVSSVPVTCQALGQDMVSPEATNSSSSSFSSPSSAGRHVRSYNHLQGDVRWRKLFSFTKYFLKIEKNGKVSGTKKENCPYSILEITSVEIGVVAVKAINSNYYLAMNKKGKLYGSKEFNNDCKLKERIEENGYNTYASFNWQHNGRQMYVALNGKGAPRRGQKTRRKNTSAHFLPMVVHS
# [6] = system: glycogen synthase kinase-3 (GSK3A per assay name; protocol says GSK3B); assay: GSK3 binders on small-molecule microarrays, primary screen, biochemical, small-molecule microarray, 635 nm fluorescence, GSK3A (AID 1103); details: small-molecule microarray binding, fluorescence 635 nm; higher = more signal; also: the record names both GSK3A and GSK3B
# [7] = target: Epidermal growth factor receptor (Homo sapiens) (UniProt P00533); assay: EGFR binders on small-molecule microarrays, primary screen, biochemical, small-molecule microarray, 635 nm fluorescence (AID 1104); details: EGFR binding, higher = more signal;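 also: score merges 667 nm emission intensity with spot signal to noise over triplicate slides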
# Sequence of Epidermal growth factor receptor (Homo sapiens) (P00533 whole entry, looked up): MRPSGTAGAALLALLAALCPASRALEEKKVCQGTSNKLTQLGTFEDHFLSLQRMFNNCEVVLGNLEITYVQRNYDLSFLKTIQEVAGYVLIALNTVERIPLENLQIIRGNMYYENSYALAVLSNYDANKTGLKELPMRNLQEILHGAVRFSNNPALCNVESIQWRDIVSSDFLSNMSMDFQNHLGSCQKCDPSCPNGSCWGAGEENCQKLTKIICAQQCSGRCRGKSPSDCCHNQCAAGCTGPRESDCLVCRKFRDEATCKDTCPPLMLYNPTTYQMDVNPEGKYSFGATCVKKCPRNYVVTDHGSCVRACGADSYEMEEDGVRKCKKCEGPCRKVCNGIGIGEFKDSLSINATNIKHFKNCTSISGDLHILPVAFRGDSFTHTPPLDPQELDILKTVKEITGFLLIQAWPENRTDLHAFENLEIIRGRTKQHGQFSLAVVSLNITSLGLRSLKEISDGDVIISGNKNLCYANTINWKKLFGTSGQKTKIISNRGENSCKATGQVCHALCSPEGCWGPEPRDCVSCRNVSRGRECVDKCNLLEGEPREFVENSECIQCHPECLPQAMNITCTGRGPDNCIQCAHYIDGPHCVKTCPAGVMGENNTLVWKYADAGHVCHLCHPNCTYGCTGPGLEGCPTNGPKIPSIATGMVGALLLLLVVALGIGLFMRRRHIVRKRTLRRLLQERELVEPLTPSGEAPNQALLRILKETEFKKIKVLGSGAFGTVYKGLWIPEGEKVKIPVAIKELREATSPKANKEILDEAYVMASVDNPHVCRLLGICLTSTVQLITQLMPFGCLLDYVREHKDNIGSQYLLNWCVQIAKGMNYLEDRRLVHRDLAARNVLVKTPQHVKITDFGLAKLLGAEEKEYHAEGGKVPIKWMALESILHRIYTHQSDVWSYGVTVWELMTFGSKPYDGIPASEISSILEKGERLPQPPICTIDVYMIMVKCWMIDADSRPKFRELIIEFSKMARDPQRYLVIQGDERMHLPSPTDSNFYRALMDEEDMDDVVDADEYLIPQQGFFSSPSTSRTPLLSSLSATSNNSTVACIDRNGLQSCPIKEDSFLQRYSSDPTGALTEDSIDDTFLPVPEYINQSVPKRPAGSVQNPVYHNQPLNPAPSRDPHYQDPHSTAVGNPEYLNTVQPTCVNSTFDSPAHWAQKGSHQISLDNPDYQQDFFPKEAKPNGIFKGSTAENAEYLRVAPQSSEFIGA
# [8] = target: Follistatin-related protein 3 (Homo sapiens) (UniProt O95633); assay: FSTL3 binders on small-molecule microarrays, primary screen, biochemical, small-molecule microarray, 635 nm fluorescence (AID 1105); details: FSTL3 binding, higher = more signal;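 also: score merges emission near 667 nm and signal to noise per printed spot across three slides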
# Sequence of Follistatin-related protein 3 (Homo sapiens) (O95633 whole entry, looked up): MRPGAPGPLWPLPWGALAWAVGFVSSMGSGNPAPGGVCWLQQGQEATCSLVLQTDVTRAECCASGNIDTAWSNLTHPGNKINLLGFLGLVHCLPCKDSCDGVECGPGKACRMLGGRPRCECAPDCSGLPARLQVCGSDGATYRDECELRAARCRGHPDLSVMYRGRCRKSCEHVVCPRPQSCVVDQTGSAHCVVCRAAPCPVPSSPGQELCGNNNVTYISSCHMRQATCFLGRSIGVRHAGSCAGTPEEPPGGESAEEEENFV
# [9] = target: Dickkopf-related protein 1 (Homo sapiens) (UniProt O94907); assay: DKK1 binders on small-molecule microarrays, primary screen, biochemical, small-molecule microarray, 635 nm fluorescence scan (AID 1106); details: DKK1 binding, higher = more signal;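 also: score merges emission near 667 nm with signal to noise over three replicate slides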
# Sequence of Dickkopf-related protein 1 (Homo sapiens) (O94907 whole entry, looked up): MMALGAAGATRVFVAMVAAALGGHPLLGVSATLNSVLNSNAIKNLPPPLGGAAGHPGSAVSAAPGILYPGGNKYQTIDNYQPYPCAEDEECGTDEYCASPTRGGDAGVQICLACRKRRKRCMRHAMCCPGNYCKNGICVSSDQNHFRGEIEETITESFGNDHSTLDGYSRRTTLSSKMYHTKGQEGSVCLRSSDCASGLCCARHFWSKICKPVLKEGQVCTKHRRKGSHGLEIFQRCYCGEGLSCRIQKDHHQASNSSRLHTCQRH
# [10] = system: Inhibin beta A chain (activin A); assay: INHBA (activin A) binders on microarrays, primary screen, biochemical, small-molecule microarray, 635 nm fluorescence scan (AID 1107); details: small-molecule microarray binding, higher = more signal;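 also: mouse activin A protein probed at 4.33 µg/mL on printed slides; score merges bound-protein fluorescence near 667 nm with spot signal-to-noise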
SMILES,composite z-score [1],composite z-score [2],composite z-score [3],z-score [4],composite z-score [5],composite z-score [6],composite z-score [7],composite z-score [8],composite z-score [9],composite z-score [10]
CC(C)=CCCC(C)=CCON=C1C[C@@H](O)[C@@H](O)[C@@H]2[C@@H]3C(=O)N(Cc4ccccc4)C(=O)[C@@H]3CC[C@H]12,0.639,-0.21,-0.659,-1.83 (inactive),0.932,1.12,0.611,1.14,-0.523,1.11
CC(CCN1CCCCc2nc(C)c(C)cc21)=NO[C@H](C)c1cn([C@H](CO)Cc2ccccc2)nn1,0.79,-0.0963,-0.65,0.339 (inactive),0.383,-0.393,0.773,1.25,0.885,1.15
O=C1CCCC(C2=CCCCC2=O)C1 (stereo not given),-0.153,-0.356,-0.766,0.378 (inactive),0.466,0.555,0.612,0.668,0.923,1.5
CCN1C(=O)[C@H]2[C@H]3[C@H](O)[C@H](O)CC(=NNC(=O)OCc4ccc(OC)cc4)[C@@H]3CC[C@H]2C1=O,-0.492,1.08,0.765,0.564 (inactive),-0.0766,0.269,-0.0752,0.0539,-0.808,0.242
CO[C@H]1COC(=O)[C@@H](Cc2ccccc2)NC(=O)[C@@H](C)COC(=O)CCC[C@@H]1C,-0.0517,-0.242,-0.539,-0.498 (inactive),0.517,-0.431,0.304,0.379,0.601,0.296
O=C1OCCC=C1C(O)CCc1ccccc1 (stereo not given),0.11,-0.344,-0.293,-0.278 (inactive),0.248,0.216,0.386,0.527,0.586,0.62
CC(C)=CCCC(C)=CCON=C1C[C@@H](O)[C@@H](O)[C@@H]2[C@@H]3C(=O)N(C4CCCCC4)C(=O)[C@@H]3CC[C@@H]12,0.511,-0.355,-0.858,0.956 (inactive),0.368,-0.345,0.859,0.502,0.996,1.04
CCOC(=O)CCN1C(=O)[C@H]2[C@H]3[C@H](O)[C@H](O)CC(=NNC(=O)OCc4ccccc4)[C@@H]3CC[C@H]2C1=O,0.205,-0.111,-0.201,0.265 (inactive),0.709,0.323,0.188,0.993,0.516,-0.196
CO[C@H]1COC(=O)CC=C[C@H](C)[C@@H](OC)COC(=O)[C@@H](C)COC(=O)CC=C[C@@H]1C,0.567,-0.909,-1.66,0.337 (inactive),0.902,0.709,1.32,1.47,1.3,1.79
CSCC[C@@H]1NC(=O)CC=C[C@@H](C)COC(=O)[C@@H](C)COC1=O,-0.0958,-0.417,-0.816,-0.0857 (inactive),-0.0586,0.812,0.0541,-0.149,-0.18,0.705
O=C(NN=C1C[C@@H](O)[C@@H](O)[C@@H]2[C@@H]3C(=O)N(C4CCCCC4)C(=O)[C@@H]3CC[C@H]12)OCc1ccccc1,0.0222,0.691,1.07,-0.177 (inactive),0.836,0.0816,0.554,-0.483,-0.504,-0.0726
COC(=O)CC=C[C@@H](C)[C@H](OCc1cccc(-c2ccccc2)c1)C1CCCCC1,-0.632,-0.416,-0.223,-0.102 (inactive),-0.127,-1.21,0.371,0.736,0.352,1.97
COC(=O)[C@H](C)NC(=O)CCC1CC(OC(=O)NCc2ccc3c(c2)OCO3)CC2(CCCC(COC(=O)NCc3cccc(C(F)(F)F)c3)O2)O1 (stereo not given in full),1.02,0.114,-0.289,0.562 (inactive),0.818,0.622,0.223,1.14,0.235,-0.0499
C[C@@H](c1ccccc1)N1C(=O)[C@H]2[C@H]3[C@H](O)[C@H](O)CC(=NOCc4ccccc4)[C@H]3CC[C@H]2C1=O,0.8,-0.197,-0.442,-0.0874 (inactive),0.601,0.535,0.45,0.44,0.312,-0.27
C#CCCCON=C1C[C@@H](O)[C@@H](O)[C@@H]2[C@@H]3C(=O)N(CC)C(=O)[C@@H]3CC[C@@H]12,0.254,-0.129,-0.697,0.401 (inactive),1.18,0.545,0.631,0.496,0.628,-0.236
O=C1[C@H]2[C@H]3[C@H](O)[C@H](O)CC(=NOC[C@@H](O)COCc4ccco4)[C@H]3CC[C@H]2C(=O)N1c1ccc(F)cc1F,-0.295,0.0973,-0.901,-2.86 (inactive),-0.921,0.0894,-0.553,-0.529,-0.301,-0.413
